The source of these data is PubChem BioAssay (NCATS).

Experiment [1] in a line: P-glycoprotein substrates identified in KB-8-5-11 adenocarcinoma cell line, qHTS therapeutic library screen (AID 1346987). Further: nearly all actives have a fitted effect of over 65% in size. Further: potency means the concentration at half of the fitted maximal effect. The method in brief:
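Steps: plate 500 KB-8-5-11 cells/well in DMEM + 10% FCS (colchicine removed); pin compounds in dose-response; incubate 72 h, 37 degree C, 5% CO2; add CellTiter-Glo, 5 min; read luminescence.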
(In general: Quantitative high-throughput screening tests each substance at several concentrations.)

Experiment [2] in a line: Primary redox qHTS assay for identification of artifact compounds. (AID 1845223).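 Further: 0% = DMSO and 100% = reference compound.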 In a few lines: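 Amplex Red (25 uM) and HRP (250 mU/mL) in HBSS, with compounds for 15 min, then 250 uM DTT for 30 min, room temperature, dark. Fluorescence 525/598 nm read; normalized to DMSO and 10 uM DA3003; Hill fit.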
Experiment [3] concerns HaCat. The experiment in a line: Cytotoxic Profiling of Annotated Libraries Using Quantitative High-Throughput Screening (AID 1296008). Further: nearly all actives have a fitted effect of over 60% in size. Further: potency means the concentration at half of the fitted maximal effect. On max response: on the % scale 0 is the no-effect control and ±100 the full control effect. The note with it: Five cell lines viability, CellTiter-Glo ATP luminescence, 48-72 h; max response: stronger effect = lower value. In a few lines:
(§1)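 Cytotoxicity was measured as CellTiter-Glo ATP luminescence, read after 10 min at room temperature. Compound treatment of the cells lasted 48 or 72 hr at 37 degrees Celsius in a qHTS format.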
A general note: ATP-based viability assays read luminescence as a measure of living cells.

The test system of another experiment is KB-3-1. The experiment is described as above. The note with it: Five cell lines viability, CellTiter-Glo ATP luminescence, 48-72 h; max response: stronger effect = lower value. In a few lines:
as §1

A further experiment relates to HeLa. The experiment in a line: Primary qHTS to identify gynecologic anti-cancer compounds using libraries of approved drugs and bioactive compounds (AID 1345084). Further: nearly all actives have a fitted effect of over 55% in size. Further: potency means the concentration at half of the fitted maximal effect. The note with it: Gynecologic cancer cell panel viability, ATPlite luminescence, 48 h; series mostly up to 57.5 µM. In a few lines: (§2)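 Measured: luminescence after ATPlite addition (15 min, RT). Exposure: 48 h, 37 C, 5% CO2.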

For another experiment, the system named is SKOV3. Described as above. The note with it: Gynecologic cancer cell panel viability, ATPlite luminescence, 48 h; series mostly up to 57.5 µM. In a few lines: as §2
A further experiment concerns CRL-7250. The experiment in a line: qHTS assay to identify novel small-molecules to repurpose for Merkel cell carcinoma treatment (AID 1296009). Further: nearly all actives have a fitted effect of over 60% in size. The conditions noted are these: MCC and control cell lines, CellTiter-Glo viability, 72 h; series mostly up to 92 µM. In a few lines: (§3)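 72 hr, 37 degree celsius; NPC 8-pt / MIPE 11-pt dose response; compound pinned in DMSO; CellTiter-Glo, 10 min RT, luminescence; normalized to no-cell and DMSO controls.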

In experiment [4] the test system is HACAT. Described as above. The conditions noted are these: MCC and control cell lines, CellTiter-Glo viability, 72 h; at 44.8 µM (top of the series) unless noted. The method in brief: as §3
The nature of experiment [5]: Primary qHTS for inhibitors of nuclear receptor binding SET domain protein 2 (NSD2) in an isogenic RCH-ACV NSD2 p.E1099K mutant (9B) (AID 1645876). Further: nearly all actives have a fitted effect of over 70% in size. Further: potency means the concentration at half of the fitted maximal effect.
Experiment [6] in a line: Primary qHTS for inhibitors of nuclear receptor binding SET domain protein 2 (NSD2) in an RCH-ACV wild type WT cells (2C) (AID 1645877). Further: nearly all actives have a fitted effect of over 70% in size. Further: potency means the concentration at half of the fitted maximal effect.
For the next experiment, the system named is NIH3T3. The experiment in a line: qHTS assay to identify novel small-molecules to repurpose for Merkel cell carcinoma treatment (AID 1296009). Further: nearly all actives have a fitted effect of over 60% in size. The note with it: MCC and control cell lines, CellTiter-Glo viability, 72 h; at 44.8 µM (top of the series) unless noted. In a few lines:
as §3

The target in experiment [7] is Cytochrome P450 2D6 (Homo sapiens) (UniProt P10635). The experiment in a line: Cytochrome P450 family 2 subfamily D member 6 (CYP2D6) small molecule antagonists: luciferase biochemical (cell-free) qHTS assay (AID 1645840; active means well fitted curve in the direction sought with a large enough effect in the repeat runs; an effect the other way counts as inactive or inconclusive; further: nearly all actives have a fitted effect of over 55% in size; further: potency means the concentration at half of the fitted maximal effect; on activity change, negative = inhibition: on the % scale 0 is the no-effect control and ±100 the full control effect). In a few lines:
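P450-Glo luminescent screen: recombinant CYP2D6 enzyme–proluciferin substrate mix preincubated with compound 10 min at room temperature, then NADPH regeneration added for 1 h at room temperature. Detection reagent added for 20 min; luciferin light read as relative luminescence units.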

Experiment [8] has as its target Catechol O-methyltransferase (Homo sapiens) (UniProt P21964). The experiment in a line: Confirmatory Screen for Target Class Profiling of Small Molecule Inhibitors of Methyltransferases (AID 1745852). On activity change, negative = inhibition: on the % scale 0 is the no-effect control and ±100 the full control effect. The conditions noted are these: MTase-Glo luminescence, SAH detection, recombinant enzyme; measured here: COMT max response; stronger effect = lower value.
Experiment [9] concerns the target Guanidinoacetate N-methyltransferase (Homo sapiens) (UniProt Q14353). The experiment is described as above. The conditions noted are these: activity change, negative = inhibition: at 57.3 µM (top of the series) unless noted.
The target in experiment [10] is Nicotinamide N-methyltransferase (Homo sapiens) (UniProt P40261). The description is as above. The conditions noted are these: MTase-Glo luminescence, SAH detection, recombinant enzyme; measured here: NNMT max response; stronger effect = lower value.
Nicotinamide N-methyltransferase (Homo sapiens), sequence (P40261 whole entry, looked up): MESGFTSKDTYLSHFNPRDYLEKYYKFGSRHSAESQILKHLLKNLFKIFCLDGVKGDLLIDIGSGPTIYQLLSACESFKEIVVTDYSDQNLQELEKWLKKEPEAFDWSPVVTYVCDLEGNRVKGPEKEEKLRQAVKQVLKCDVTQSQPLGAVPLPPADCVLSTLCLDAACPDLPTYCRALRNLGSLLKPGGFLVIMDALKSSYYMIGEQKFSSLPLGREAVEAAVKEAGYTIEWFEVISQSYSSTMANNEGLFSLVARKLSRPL
The target of experiment [11] is Phenylethanolamine N-methyltransferase (Homo sapiens) (UniProt P11086). Described as above. The note with it: MTase-Glo luminescence, SAH detection, recombinant enzyme; measured here: PNMT max response; stronger effect = lower value.
Phenylethanolamine N-methyltransferase (Homo sapiens), sequence (P11086 whole entry, looked up): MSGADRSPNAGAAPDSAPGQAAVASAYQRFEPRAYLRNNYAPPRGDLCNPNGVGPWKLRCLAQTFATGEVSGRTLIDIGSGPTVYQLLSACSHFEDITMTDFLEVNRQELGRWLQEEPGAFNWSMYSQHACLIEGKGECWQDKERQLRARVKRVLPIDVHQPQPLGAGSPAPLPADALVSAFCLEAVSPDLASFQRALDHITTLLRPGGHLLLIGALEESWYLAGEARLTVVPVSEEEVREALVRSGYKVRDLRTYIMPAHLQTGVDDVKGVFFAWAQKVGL
In experiment [12] the target is Cytochrome P450 2C9 (Homo sapiens) (UniProt P11712). The experiment in a line: Cytochrome P450 family 2 subfamily C member 9 (CYP2C9) small molecule antagonists: luciferase biochemical (cell-free) qHTS assay (AID 1645842; active means well fitted curve in the direction sought with a large enough effect in the repeat runs; an effect the other way counts as inactive or inconclusive; further: potency means the concentration at half of the fitted maximal effect; nearly all actives have a fitted effect of over 55% in size). The method in brief: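 Luminescence, after 20 min with luciferin detection reagent, reflected CYP2C9 turnover during a 1 h NADPH-driven reaction at 37C. Enzyme-substrate mix contained 0.4% bovine serum albumin and was preincubated with compound 10 min at room temperature.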
Cytochrome P450 2C9 (Homo sapiens), sequence (P11712 whole entry, looked up): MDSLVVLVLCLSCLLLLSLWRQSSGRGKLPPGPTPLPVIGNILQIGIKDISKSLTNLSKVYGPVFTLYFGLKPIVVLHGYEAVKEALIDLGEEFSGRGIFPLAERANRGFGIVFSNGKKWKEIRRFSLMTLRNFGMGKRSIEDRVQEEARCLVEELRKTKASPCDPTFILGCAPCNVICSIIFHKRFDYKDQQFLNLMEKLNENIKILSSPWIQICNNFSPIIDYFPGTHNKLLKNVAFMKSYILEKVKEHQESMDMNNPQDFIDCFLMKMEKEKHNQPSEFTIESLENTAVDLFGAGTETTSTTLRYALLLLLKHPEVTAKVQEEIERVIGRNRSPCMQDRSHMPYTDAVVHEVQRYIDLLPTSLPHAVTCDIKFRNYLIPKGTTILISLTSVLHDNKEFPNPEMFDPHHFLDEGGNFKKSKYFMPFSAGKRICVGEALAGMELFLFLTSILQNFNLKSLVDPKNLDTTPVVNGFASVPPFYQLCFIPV

A short description of experiment [13]: P-glycoprotein substrates identified in KB-3-1 adenocarcinoma cell line, qHTS therapeutic library screen (AID 1346986). Further: nearly all actives have a fitted effect of over 60% in size. The method in brief:
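Cells seeded 500/well in DMEM/10% FCS; compounds pinned in dose-response; 72 h incubation; CellTiter-Glo added, 5 min, luminescence. KB-8-5-11 run ±tariquidar to test reversal of P-gp resistance.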

In a further experiment the test system is HEK293. The experiment in a line: Cytotoxic Profiling of Annotated Libraries Using Quantitative High-Throughput Screening (AID 1296008). Further: nearly all actives have a fitted effect of over 60% in size. Further: potency means the concentration at half of the fitted maximal effect. On max response: on the % scale 0 is the no-effect control and ±100 the full control effect. The conditions noted are these: Five cell lines viability, CellTiter-Glo ATP luminescence, 48-72 h; max response: stronger effect = lower value. In a few lines: as §1

Each structure is given as a SMILES string. Inconclusive results are not listed. Active and inactive are the calls of the source. Unless noted, the call rests on the fitted dose curve; in most records, active means well fitted curve in the direction sought with a large enough effect; inconclusive means small, poorly fitted or top-dose-only effect, or another doubt; inactive means no such curve, though single readings can be large; an effect the other way counts as inactive or inconclusive.

Cytochrome P450 2D6 (Homo sapiens), sequence (P10635 whole entry, looked up): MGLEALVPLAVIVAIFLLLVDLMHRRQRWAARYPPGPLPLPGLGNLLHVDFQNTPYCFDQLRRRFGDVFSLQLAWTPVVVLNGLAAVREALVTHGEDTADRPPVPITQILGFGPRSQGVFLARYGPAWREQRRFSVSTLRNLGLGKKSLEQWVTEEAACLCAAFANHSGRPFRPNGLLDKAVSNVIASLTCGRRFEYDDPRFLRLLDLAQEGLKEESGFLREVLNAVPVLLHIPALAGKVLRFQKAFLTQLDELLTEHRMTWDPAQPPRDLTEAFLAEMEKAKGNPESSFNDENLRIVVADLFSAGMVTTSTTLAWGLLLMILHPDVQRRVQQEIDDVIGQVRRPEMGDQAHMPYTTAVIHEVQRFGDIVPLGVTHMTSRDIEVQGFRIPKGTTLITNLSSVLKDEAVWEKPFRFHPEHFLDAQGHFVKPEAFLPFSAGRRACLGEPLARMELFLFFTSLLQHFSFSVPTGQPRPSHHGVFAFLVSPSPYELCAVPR
Catechol O-methyltransferase (Homo sapiens), sequence (P21964 whole entry, looked up): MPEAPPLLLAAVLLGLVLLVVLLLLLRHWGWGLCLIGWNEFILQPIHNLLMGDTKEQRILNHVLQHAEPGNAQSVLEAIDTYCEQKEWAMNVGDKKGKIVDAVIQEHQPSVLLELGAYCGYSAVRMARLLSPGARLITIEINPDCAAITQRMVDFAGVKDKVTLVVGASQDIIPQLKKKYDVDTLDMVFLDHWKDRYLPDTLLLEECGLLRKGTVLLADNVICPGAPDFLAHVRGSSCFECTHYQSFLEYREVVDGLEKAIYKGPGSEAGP

In the case of `C[C@@H]1CCC2[C@@H](C)C(=O)OC3O[C@@]4(C)CCC1[C@]32OO4` (some centres undefined), the Potency entry (in experiment [1]; in [2]; in the experiment with HeLa; in the experiment with SKOV3) was “inactive” throughout. Also, the max response in the experiment with HaCat [3] is -1.21% (inactive); in the experiment on KB-3-1, -7.11% (inactive).

On to `COC(=O)[C@@]1(C)C(=O)C=C[C@]2(C)c3c(O)cc(C(C)C)cc3[C@H](O)[C@@H](OC(C)=O)C12` (some centres undefined), for which the Potency entry (in experiment [1]; in [2]; in the experiment with CRL-7250; with HeLa; in the experiment with SKOV3) was “inactive” throughout. In addition, the outcome with HaCat [3] is “inactive”. The outcome in the experiment on HACAT [4] is “inactive [at 17.4 µM]”.

Regarding `C=C[C@H]1CN2CCC1C[C@H]2[C@H](O)c1ccnc2ccccc12` (some centres undefined), the Potency entry (in experiment [1]; in [5]; in experiment [6]; in [2]; in the experiment on HeLa; in the experiment with SKOV3) was “inactive” in each case. In addition, the max response is -26.7% (inactive) in the experiment on HaCat [3] and 2.39% (inactive) in the experiment with KB-3-1.

As for `C[C@]12CC[C@@H](O[C@@H]3O[C@H](CO)[C@@H](O)[C@H](O)[C@H]3O)C[C@@]1(O)CCC1C2CC[C@]2(C)[C@@H](C3=CC(=O)OC3)CC[C@]12O` (some centres undefined), the Potency in experiment [1] is 159 nM (active); in experiment [5] it was 79.6 nM (active); in [6], 112 nM (active); in the experiment with HaCat [3], 1000 nM (active); with KB-3-1, 200 nM (active); in the experiment with SKOV3, 355 nM (active). The Potency result in experiment [2] was “inactive”. Besides, in the experiment on NIH3T3, the outcome is “inactive [at 17.4 µM]”.

`Cc1cccc(NC(=O)NC2N=C(c3ccccc3)c3ccccc3N(CC(=O)c3ccccc3C)C2=O)c1` (centres undefined): the Potency result (in experiment [1]; in experiment [7]; in experiment [2]; in the experiment with HeLa; in the experiment on SKOV3) was “inactive” each time. Also, the outcome with HaCat [3], in the experiment on HACAT [4] and with NIH3T3 was “inactive” throughout. In the experiment with KB-3-1, the max response was 7.53% (inactive).

For `Clc1ccc([C@]23CNC[C@H]2C3)cc1Cl`, the Potency entry in [1], in experiment [5], in [6] and in experiment [2] was “inactive” in each case. In addition, the activity in [8] was -0.0723%; in experiment [10], -7.01%; in [11], -90.8%. The activity change, negative = inhibition in experiment [9] came out at 2.99%. In addition, the outcome with HaCat [3] and in the experiment with HACAT [4] was “inactive” throughout. In addition, the max response in the experiment with KB-3-1 was -2.06% (inactive).

Regarding `COc1ccc2[nH]c(-c3ccccc3)c(CCN(C)C)c2c1`, the Potency result (in experiment [1]; in [2]; in the experiment with CRL-7250; with HeLa; in the experiment on SKOV3) was “inactive” throughout. Further, the Potency in experiment [7] was 2130 nM (active); in [12], 16900 nM (active). Further, the outcome in the experiment on HaCat [3] and in the experiment with HACAT [4] was “inactive” in each case.

Regarding `CC1CCCC(O)CCC/C=C/c2cc(O)cc(O)c2C(=O)O1` (centres undefined), the Potency entry (in [13]; in experiment [1]; with HeLa; in the experiment on SKOV3) was “inactive” each time. The max response in the experiment on HaCat [3] is 0.224% (inactive). For the same compound, the outcome with KB-3-1 was “inactive”.

On to `C[C@]12CC[C@@H](O)C[C@@H]1CC[C@@H]1[C@@H]2CC[C@]2(C)C(=O)[C@@H](Br)C[C@@H]12`, for which the Potency in experiment [5] was 6490 nM (active); in experiment [6] it was 10300 nM (active). The outcome with HaCat [3] and in the experiment on HACAT [4] was “inactive” each time. Also, in the experiment on KB-3-1, the max response was 9.47% (inactive). The Potency result with HeLa and in the experiment with SKOV3 was “inactive” each time.

As for `C=C1C(=O)OC2/C=C(\COO)CC/C=C(\COC(C)=O)CC(OC(=O)C(C)CC)C12` (centres undefined), the Potency in experiment [5] is 6320 nM (active); in [6], 3550 nM (active). In addition, in the experiment on HaCat [3], the outcome was “inactive”. Besides, the outcome in the experiment with HACAT [4] is “inactive [at 17.4 µM]”. Further, in the experiment on HeLa, the Potency entry is “inactive”.

On to `O=C(NCCN1CCC2(CC1)C(=O)NCN2c1cccc(F)c1)c1ccc(F)c(F)c1`, for which the results for the Potency in experiment [1], in [5] and in [6] were 16400 nM (active), 23000 nM (active) and 14500 nM (active), respectively. Also, the Potency entry (in experiment [2]; with CRL-7250; with SKOV3) was “inactive” each time.

Take `C[C@@H]1O[C@@H](O[C@H]2CC[C@@]3(C)C(CC[C@@H]4C3CC[C@]3(C)[C@@H](C5=CC(=O)OC5)CC[C@]43O)C2)[C@H](O[C@@H]2O[C@H](CO)[C@@H](O)[C@H](O)[C@H]2O)[C@H](O)[C@H]1O` (some centres undefined): the Potency in [5] is 171 nM (active); in experiment [6], 483 nM (active); in the experiment with HEK293 it was 485 nM (active); in the experiment on HaCat [3], 2170 nM (active); in the experiment with KB-3-1, 862 nM (active); in the experiment on HeLa it was 1260 nM (active). The Potency in the experiment with SKOV3 is 2240 nM (active).
